PubChem BioAssay AID1259416 (Broad Institute, 2018)
Values joined by “and” are separate entries in the source; they are usually repeats but may differ in a detail not shown here. Equal values may be shown once. Hit rate of the full screen: of about 69,000 compounds, about 2,600 (3.8%) were called active. No stated cut-off is given here; in the data, active means activity change below about -70% (passing the limit was not always enough); inconclusive means no clear call, values can overlap the other calls. This excerpt belongs to a sample that is enriched for actives. More than one record can exist for a structure, and the calls need not agree.

Experiment: T. gondii growth inhibition with IFN-gamma, primary screen, cell-based (AID 1259416);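 further: host cells are HeLa cells infected with Toxoplasma gondii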
Conditions: Toxoplasma gondii growth in IFN-gamma-treated host cells; stronger effect = lower value; concentration not given here

Structure (SMILES)	activity change, negative = inhibition
CCc1ccc(NC(=O)c2cc3cccnc3n(Cc3ccccc3F)c2=O)cc1	49.4% (inactive)
CC(Cc1ccccn1)N(C)Cc1ncc[nH]1 (stereo not drawn)	15.6% (inactive)
CC(NC(=O)c1c(O)c2cccnc2n(Cc2ccccc2)c1=O)c1ccccc1 (stereo not drawn)	-120% (active)
CCCCCCCCCCCCCC(=O)O[C@@H]1[C@@H](C)[C@@]2(O)[C@@H](C=C(CO)C[C@]3(O)C(=O)C(C)=C[C@@H]23)[C@@H]2C(C)(C)[C@]12OC(C)=O	-78.2% (active) and -67.3% (inactive)
CCc1cnc(C)nc1N1CCC2(CC1)CN(C)CCN2C	-5.22% (inactive)
CNC(=O)[C@H]1CC2CN(C(=O)Cc3cccs3)CC2N1C (stereo partly drawn)	-9.27% (inactive)
COc1ccc(CN2CCCC23CCCN(C(=O)Cc2ccc(Cl)cc2)C3)cc1F (stereo not drawn)	84.8% (inactive)
O=C(Nc1cccc(F)c1)N1CC2CNC(C2)C1 (stereo not drawn)	-49% (inactive)
COc1ccc(OC)c(NC(=O)c2cc3cccnc3n(Cc3ccccc3F)c2=O)c1	10.9% (inactive)
O=C(Nc1ccccc1)c1c(O)c2cccnc2n(Cc2ccccc2)c1=O	-29% (inactive)
Cc1cc(C)cc(NC(=O)c2c(O)c3cccnc3n(Cc3ccccc3)c2=O)c1	135% (inactive)
c1cc(-c2cccc3c2CCNC3)cc(-n2cnnc2)c1	-1.55% (inactive)
CC[N+]1(C)CCCC(OC(=O)C(O)(c2ccccc2)c2ccccc2)C1 (stereo not drawn)	-81.7% (active) and 11.1% (inactive) and 46.8% (inactive)
COc1cc([C@@H]2c3cc4c(cc3[C@H](OC(C)=O)[C@H]3COC(=O)[C@H]23)OCO4)cc(OC)c1OC	-81.8% (active)
CN(Cc1ncc[nH]1)C1CCC2(CCNCC2)CC1	-23.6% (inactive)
c1ccc2c(c1)[I+]c1ccccc1-2	-75.9% (active) and -69.4% (inactive)
CCN1CCO[C@@H]2CN(Cc3ccc4ccccc4n3)C[C@H]2C1	-44.8% (inactive)
CC(C)(Cc1c[nH]c2ccc(Cl)cc12)NCCOc1ccccc1OCC1CC1	-75.1% (active) and -81.3% (active)
CC(C)N1C[C@H]2CN(C(=O)c3cccs3)C[C@@H]2C1	13.5% (inactive)
C=CCNC(=O)c1cn(Cc2ccc(C)o2)cc(C(=O)N2CCCCCCC2)c1=O	-1.9% (inactive)
CO[C@@H]1CCN(C(=O)c2ccc(C)cn2)[C@H]2CN(CC3CC3)C[C@@H]12	294% (inactive)
Cc1nc(N2CCCN3CCC[C@H]3C2)c2cnn(C)c2n1	2.34% (inactive)
C/C=C/c1ccc(C2[C@@H]3CN(S(C)(=O)=O)C[C@H]2N3)cc1 (stereo partly drawn)	4.19% (inactive)
CN1CCC2(COCc3cnc(NCc4ccco4)nc32)C1 (stereo not drawn)	-59.4% (inactive)
CC(C)c1ccc(NC(=O)c2cc3cccnc3n(Cc3ccc(Cl)cc3)c2=O)cc1	70.6% (inactive)
COc1ccc(NC(=O)c2cc3cccnc3n(Cc3ccc(Cl)cc3)c2=O)c(OC)c1	113% (inactive)
CC(=O)O[C@H]1CC[C@@]2(C)C(=CCC3C2CC[C@]2(C)C(=O)CCC32)C1 (stereo partly drawn)	-55.1% (inactive)
COc1ccc2c(c1)C1(CCN(C(=O)C(C)(C)NC(=O)OCc3ccccc3)CC1)CC2CC(=O)O (stereo not drawn)	0.749% (inactive)
